Test: basal RPMI8226 viability, no added stimulus, profiling panel, cell-based, calcein-AM fluorescence, 48 h, PK04 Diversity Set (AID 1166);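 also: cells grown under basal conditions without added stimulus; test concentration not given here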
Settings: RPMI8226 myeloma viability, higher = more signal

First: COCC(=C=CC[C@@H](O)c1cccc(OCCO)c1)C[C@@H](O)c1ccccn1
Second: C=C(C(=O)CC[C@@H](OC(=O)c1cccnc1)c1ccccc1OCCO)C(C)C
The z-score of the first is higher: -0.51 for the first, -1.08 for the second.

Compared with C[C@@]1([C@@H](NC(=O)c2ccc(-c3ccccc3)cc2)c2ccc(Cl)cc2)C[C@H]1C1CCCCC1, O=C(N1CCCCC1)[C@]1(Cc2ccccc2)N=C(c2ccc(OCCCO)cc2)O[C@@H]1c1ccccc1 is higher in z-score: -4.76 for the first, -4.43 for the second.

First: CCc1cccc(NC(=O)O[C@H]2[C@H](OC(=O)Nc3ccccc3-c3ccccc3)[C@@H](OC(=O)Nc3ccccc3-c3ccccc3)[C@@H](OC)O[C@@H]2CO)c1
Second: COCCOC(=O)N1C(=O)[C@@]2(c3ccccc31)[C@H](c1ccc(O)cc1)N1[C@H](c3ccccc3)[C@H](c3ccccc3)OC(=O)[C@H]1[C@@H]2C(=O)Nc1nc2ccccc2s1
The z-score of the first is lower: -4.11 for the first, -2.22 for the second.

Compared with C=C[C@H](CO[Si](CC)(CC)CC)N(Cc1ccc(OC(C)=O)c(OC)c1)S(=O)(=O)c1ccc(Br)cc1, CCS[C@H]1[C@@H](C(=O)O)[C@H](c2ccc(C)cc2)N(S(=O)(=O)c2ccc(C)cc2)[C@@H]1CC is higher in z-score: -4.32 for the first, 0.458 for the second.

Going from C[C@H]1NC(=O)[C@@]23C(=O)N[C@@H](Cc4ccccc4)C2[C@H](C)[C@@]2(C)O[C@H]2C3/C=C/C/C=C\CNC(=O)[C@@H]2CCCN2C1=O (stereo not given in full) to CC(C)C[C@@H]1NC(=O)[C@H](C(C)C)NC(=O)[C@@]23C(=O)N[C@@H](Cc4ccccc4)C2[C@H](C)[C@@]2(C)O[C@H]2C3/C=C/CC/C=C/CNC1=O (stereo not given in full), the z-score falls from 0.727 to -0.789.

Going from COCCOC(=O)N1C(=O)[C@@]2(c3ccccc31)[C@H](C(=O)N1CCc3cc(OC)c(OC)cc3C1)[C@H]1C(=O)O[C@H](c3ccccc3)[C@H](c3ccccc3)N1[C@@H]2c1ccc(OCCO)cc1 to C=CCOC(=O)[C@@H]1[C@H]2C(=O)O[C@H](c3ccccc3)[C@H](c3ccccc3)N2[C@H](c2ccc(OCCOC(=O)[C@H]3C[C@H]4C(=O)N5CCC[C@H]5C(=O)N4[C@H]3c3ccc(O)cc3)cc2)[C@@]12C(=O)Nc1ccc(I)cc12, the z-score falls from 0.494 to -1.31.

Compared with [N-]=[N+]=Nc1ccccc1[C@H]1OC(c2ccc(OCCCO)cc2)=N[C@@]1(CCS(=O)(=O)c1ccccc1)C(=O)NCC(O)CO (stereo not given in full), [N-]=[N+]=NCc1ccccc1[C@@H]1OC(c2ccc(OCCCO)cc2)=N[C@]1(Cc1ccccc1)C(N)=O is lower in z-score: 0.395 for the first, -1.63 for the second.

Going from C=C(CCCC)C(=O)CC[C@@H](OC(=O)c1ccccc1-c1ccccc1C(=O)O)c1ccc(OCCO)cc1 to C=C(CCCC)/C(=C/C[C@H](OC(=O)c1ccncc1)c1ccccc1OCCO)c1cnc2ccccc2c1, the z-score rises from -3.04 to -2.97.

Going from O=C(CS)NCCCCCCNC(=O)[C@@H]1C[C@@H]2C(=O)N[C@@H](Cc3ccccc3)C(=O)N2[C@@H]1c1cccc(OCCO)c1 to O=C(CS)NCCCCCCNC(=O)[C@@H]1C[C@@H]2C(=O)NCC(=O)N2[C@@H]1c1cccc(OCCO)c1, the z-score rises from 0.537 to 0.754.

Going from CC(C)C(O)C1C=CC2C(=O)N(c3ccccc3)C(=O)C2N1Nc1ccc([N+](=O)[O-])cc1 (stereo not given) to CCC(CC)C(O)C1C=CC2C(=O)NC(=O)C2N1Nc1ccccn1 (stereo not given), the z-score rises from -0.023 to 0.0749.

Compared with CC(C)N1C(=O)[C@@]2(Cc3ccccc31)c1ccccc1C(=O)N(Cc1ccccc1Cl)[C@H]2c1ccc(CO)cc1, O=C1O[C@@H](c2ccccc2)[C@@H](c2ccccc2)N2[C@@H](c3ccccc3OCCO)[C@]3(C(=O)Nc4ccc(C#CC5=CCCCC5)cc43)[C@@H](C(=O)N3CCCCCCC3)[C@H]12 is lower in z-score: -0.238 for the first, -2.79 for the second.

Compared with C=CCC(OC(C)=O)[C@@H]1[C@@H](N(Cc2cc3ccccc3o2)C(=O)c2cccc3ccccc23)c2cc(OCCCO)ccc2N1C(=O)c1ccc(-c2ccccc2)cc1 (stereo not given in full), C=CCC(OC(C)=O)[C@@H]1[C@@H](N(Cc2ccc(-c3ccccc3)cc2)C(=O)Cc2ccc(OC)cc2)c2cc(OCCCO)ccc2N1C(=O)Cc1ccc2ccccc2c1 (stereo not given in full) is higher in z-score: -2.25 for the first, -0.252 for the second.

Going from Cc1ccc(S[C@]2(C(=O)O)CC(=O)N(C(C)C)[C@@H]2c2ccc(CO)cc2I)cc1 to CC(C)(C)OC(=O)CC[C@]1(C(=O)N2CCOCC2)N=C(c2ccc(OCCCO)cc2)O[C@H]1c1ccccc1N=[N+]=[N-], the z-score rises from -0.902 to -0.337.

First: O=C1OCCC/C=C\[C@H]2OC34C=CCN(Cc5ccccc5)C(=O)[C@H]3N(CCCO)C(=O)[C@@H]4C12 (stereo not given in full)
Second: CCN(CC)c1ccc(N2CC=CC34O[C@@H]5C=CCCOC(=O)C5[C@H]3C(=O)N(CCCCCCO)[C@@H]4C2=O)cc1 (stereo not given in full)
The z-score of the first is higher: 0.438 for the first, 0.401 for the second.

Going from COC(=O)[C@@]1(Cc2ccc(OC)cc2)[C@H]2c3cc(C(=O)N(C)C)n(Cc4ccc(S(C)(=O)=O)cc4)c3C[C@H]2CN1C(=O)c1ccccc1 to COC(=O)[C@@]1(Cc2ccc(F)cc2)[C@H]2c3cc(C(=O)N(C)C)n(Cc4ccc(Cl)c(C(F)(F)F)c4)c3C[C@H]2CN1C(=O)c1ccccc1, the z-score falls from 1.51 to -4.06.

Compared with CC(C)OC(=O)C=C1C[C@@H](c2ccccn2)O[C@@H](c2ccccn2)O1, COC(=O)[C@@]1(Cc2ccc(OC)cc2)[C@H]2c3cc(C(=O)N4CCCC4)n(CCN4CNCC4=O)c3C[C@H]2CN1C(=O)c1ccccc1 is lower in z-score: -1.14 for the first, -2.17 for the second.

Compared with NCCCCCCNC(=O)[C@@H]1C[C@@H]2C(=O)NCC(=O)N2[C@@H]1c1ccc(O)cc1, CCOC(=O)[C@H]1C/C=C/C[C@H](C(=O)OCC)C(=O)O[C@H]2[C@@H](OC)O[C@H](CO)[C@@H](OC(=O)c3c(OC)cccc3OC)[C@@H]2OC1=O is lower in z-score: 0.0172 for the first, -4.09 for the second.

For CCCCCCc1nc(-c2cc(C)c(OC)c(C)c2)cc2c1[Si](C(C)C)(C(C)C)OC2, the z-score was -1.11.
